# The sample as a whole holds a higher share of hits than the screen did.
# TDP1 cell CPT: qHTS for Inhibitors of human tyrosyl-DNA phosphodiesterase 1 (TDP1): qHTS in cells in presence of CPT. AID 686979, 2013. 420,000 tested, 12% active. Potency, µM (highest dose often 46.2 µM), without a hit: at the top dose activity change, negative = growth inhibition, actives largely listed as inhibitors. chicken DT40 Tdp1-/-;hTDP1 cells + 20 nM CPT, ATP luminescence, 48 h; note: potency is the fitted concentration of half-maximal effect; nearly all actives have a fitted effect of over 55% in size
#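 Cell growth measured by CellTiter-Glo luminescence after a minimum 48 h, 37 C compound exposure with 20 nM CPT in Tdp1-knockout DT40 cells stably expressing hTDP1, seeded 400/well; qHTS titration format.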
# HT1080 IDH1KD tx: qHTS for induction of synthetic lethality in tumor cells producing 2HG: qHTS for the HT-1080-IDH1KD cell line | Potency, µM (doses to about 46.1 µM), for the others: top-dose activity, negative = toxicity, usual class: cytotoxic | AID 686971, 2013 | 360,000 tested, 2% active | HT-1080 IDH1 knockdown viability, ATP luminescence, 48 h;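 note: potency is the fitted concentration of half-maximal effect; 0% = DMSO wells and -100% = cell-free medium wells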
#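 Cytotoxicity counter-line: IDH1KD HT-1080, 48 h, CellTiter-Glo. Curves classed by r2, magnitude and activity.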
# ALOX12 inh: Primary qHTS assay for inhibitors of human arachidonate 12S-lipoxygenase (ALOX12): Round 2 | Polyunsaturated fatty acid lipoxygenase ALOX12 (Homo sapiens), P18054 | purified 12hLO, xylenol orange hydroperoxide absorbance | Potency, µM (highest dose often 108 µM), for inactives: at the highest dose activity change, negative = inhibition, usual class: inhibitors | 580,000 tested, 1.1% active | AID 1671190, 2021; note: potency is the fitted concentration of half-maximal effect
# Target sequence (P18054 whole entry, looked up): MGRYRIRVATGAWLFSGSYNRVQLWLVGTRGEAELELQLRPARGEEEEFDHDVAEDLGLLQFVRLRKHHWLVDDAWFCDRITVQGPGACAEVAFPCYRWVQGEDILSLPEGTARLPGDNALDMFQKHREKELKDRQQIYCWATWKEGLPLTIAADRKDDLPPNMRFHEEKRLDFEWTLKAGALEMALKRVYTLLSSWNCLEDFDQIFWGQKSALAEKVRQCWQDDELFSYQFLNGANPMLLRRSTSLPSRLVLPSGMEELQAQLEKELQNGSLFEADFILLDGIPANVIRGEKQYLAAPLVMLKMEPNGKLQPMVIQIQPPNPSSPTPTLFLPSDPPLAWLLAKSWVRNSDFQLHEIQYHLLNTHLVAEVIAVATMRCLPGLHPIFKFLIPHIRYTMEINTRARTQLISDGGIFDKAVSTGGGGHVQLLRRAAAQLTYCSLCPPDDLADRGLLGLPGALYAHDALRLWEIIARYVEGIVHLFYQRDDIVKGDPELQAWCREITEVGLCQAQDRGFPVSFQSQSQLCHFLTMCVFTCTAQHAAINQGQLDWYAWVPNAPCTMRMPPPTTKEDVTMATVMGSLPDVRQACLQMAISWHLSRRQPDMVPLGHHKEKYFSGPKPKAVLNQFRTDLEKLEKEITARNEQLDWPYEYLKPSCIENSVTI
#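 Purified human 12hLO (150 nM final) in 25 mM Hepes, 0.01% Triton X-100, pH 7.0 was preincubated 15 min at room temperature with compound. Then 40 uM arachidonic acid was added, 30 min. Hydroperoxide was read by Fe-XO absorbance ratio 573/405 nm.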
# HT1080-NT tox: qHTS for induction of synthetic lethality in tumor cells producing 2HG: qHTS for the HT-1080-NT fibrosarcoma cell line | 360,000 tested, 1.6% active | Potency, µM (top dose mostly 46.1 µM), for the others: at the top dose activity, negative = less viability, hits mostly cytotoxic | HT-1080-NT fibrosarcoma viability, CellTiter-Glo ATP luminescence, 48 h;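 note: NT is the 2HG producing partner of a matched IDH1 knockdown line; potency is the fitted concentration of half-maximal effect; 0% = DMSO-treated cells and -100% = media-only wells without cells; nearly all actives have a fitted effect of over 55% in size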
#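 A 48-hour cytotoxicity screen used HT-1080-NT cells plated 2 hours before compound delivery. ATP-based CellTiter-Glo luminescence measured viability, normalized to DMSO and no-cell controls.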
# TDP1 cell noCPT: qHTS for Inhibitors of human tyrosyl-DNA phosphodiesterase 1 (TDP1): qHTS in cells in absence of CPT | DT40 Tdp1-/- hTDP1 cells, no CPT, ATP luminescence, 48 h | AID 686978, 2013 | 420,000 tested, 15% active | Potency, µM (doses to about 46.2 µM), inactives show at the highest dose activity change, negative = growth inhibition, usual class: inhibitors; note: potency is the fitted concentration of half-maximal effect; nearly all actives have a fitted effect of over 55% in size
#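 Seeded 400 DT40-hTDP1 cells/well (vehicle DMSO, no 20 nM CPT); pinned compounds; ≥48 hr at 37 °C; CellTiter-Glo luminescence as viability measure.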
# IL1B secr inh: qHTS for Inhibitors of Inflammasome Signaling: IL-1-beta AlphaLISA Primary Screen; THP-1 LPS/ATP IL-1B secretion, AlphaLISA, 16 h; hits give low values; activity change, % at 57.5 µM; 360,000 tested, 4.7% active; in the data active = activity change below about -50%; inconclusive = mostly about -30% to -49%
#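 THP-1 cells pretreated 1 hr with compounds (up to 57.5 uM final), then stimulated with LPS (250 ng/mL final) plus ATP (1.25 mM final); secreted IL-1B measured by AlphaLISA after 16 hr, decreased signal indicating inhibition.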
# Starred values were filed as active, the others as inactive; ? = inconclusive; . = not tested or not shown; [ ] = remark or other dose. Unless noted, calls come from the whole dose curve; as a rule, active = well fitted curve in the direction sought with a large enough effect; inconclusive = small, poorly fitted or top-dose-only effect, or another doubt; inactive = no such curve, though single readings can be large; an effect the other way counts as inactive or inconclusive. Unless noted, % is set by controls: 0 for no effect and ±100 for the full control effect.
SMILES,TDP1 cell CPT,HT1080 IDH1KD tx,ALOX12 inh,HT1080-NT tox,TDP1 cell noCPT,IL1B secr inh
CCCCn1nnc(NC(=O)c2ccc(-c3ccccc3[N+](=O)[O-])o2)n1,-5%,4%,-4%,12%,?,2
CC(=O)Nc1ccc(C=NNC(=O)c2ccc(NS(=O)(=O)c3cccs3)cc2)cc1,-10%,-1%,-2%,-2%,2%,7
O=C(Nc1ccc(S(=O)(=O)N2CCOCC2)cc1)c1ccc([N+](=O)[O-])o1,1µM*,8.2µM*,-36%,18µM*,2.6µM*,-100*
CC(C)OCCCNC(=O)C1CC(=O)N(c2n[nH]c3ccccc23)C1 (configuration not stated),.,.,17%,.,.,.
CC(C)N1CCN(C(=O)c2cc3n(n2)CC(c2ccc(Br)cc2)OC3)CC1 (configuration not stated),.,.,37%,.,.,.
C#CCSc1nnc(CSc2nc3ccccc3s2)n1-c1ccccc1,?,-19%,-31%,-7%,18µM*,?
COc1ccc(NC(=O)c2sc(-c3c(F)cccc3OC)nc2C)c(OC)c1,.,.,5%,.,.,.
Cc1cccc(OCCNC(=O)c2cccc(Oc3ccc(C(F)(F)F)cc3[N+](=O)[O-])c2)c1,23µM*,-8%,-2%,-4%,29µM*,15
COc1ccc(-c2cc(NCc3ccc(C)cc3)n3cnnc3n2)cc1,15µM*,.,-16%,.,13µM*,.
C=CC[C@@H](CC(=O)N[C@@H](CO)Cc1ccccc1)C(=O)N[C@@H](COC(=O)[C@@H](CC=C)Cc1ccc(F)cc1)Cc1ccccc1,-19%,1%,0%,-9%,?,-2
Cc1ccc2nc(C)c3c(c2c1)SCC3,18%,7%,110%,19%,-11%,.
COc1cc(C(CCN2CCCC2)c2c(OC)cc(OC)c3c(-c4ccccc4)cc(=O)oc23)cc(OC)c1OC (configuration not stated),16µM*,-19%,-3%,-26%,21µM*,17
Cc1cc(O)c2c(C)c(CC(=O)NCc3cccc(Cl)c3)c(=O)oc2c1,.,.,48%,.,.,.
CC1CCCCN1C(C)CNC(=S)NCc1ccco1 (configuration not stated),.,.,-47%,.,.,.
CNC(c1ccccc1)c1ccccc1,.,.,2%[12.5 µM],.,.,.
COc1ccc2ccccc2c1CN(C)Cc1ccccc1,-29%,-9%,0%,-18%,?,-28
C/C(Cl)=C\COc1cc(C)nc2c(Br)cccc12,-2%,-9%,-8%,1%,29µM*,6
N#CNC(=Nc1ccc(Cl)cc1)Oc1ccccc1,?,-3%,?,-5%,?,-55*
Cc1ccc(-n2nc3c(=O)n(CCCC(=O)NCc4ccccc4Cl)nc(C)c3c2C)cc1,?,1%,1%,-7%,18µM*,-9
CN1CCN(C(=O)CSc2nc(-c3ccco3)cc(C(F)(F)F)n2)CC1,14%,5%,-10%,6%,-26%,-10
CCSc1nc(-c2cccs2)nc2ccccc12,15µM*,-15%,-2%,-14%,18µM*,6
Cc1ccc(-c2cnc(CCC(=O)Nc3cccc(OCC(N)=O)c3)o2)cc1,.,.,28%,.,.,.
Cn1c(-c2cccc(F)c2)nc2c1c(=O)[nH]c(=O)n2Cc1ccccc1,-5%,?,-3%,?,-26%,23
COc1cc(NC(=O)N2CCc3nc(NCc4cccc(Oc5ccccc5)c4)ncc3C2)cc(OC)c1OC,?,?,0%,?,?,53
CCc1ccc(-c2cc(C(F)(F)F)n3nc(C(=O)NCc4cnn(C)c4)cc3n2)s1,.,.,-1%,.,.,.
SMILES,TDP1 cell CPT,HT1080 IDH1KD tx,ALOX12 inh,HT1080-NT tox,TDP1 cell noCPT,IL1B secr inh
Cc1cccc(-c2nnc3sc(NC(=O)c4ccccc4F)nn23)c1,.,.,-9%,.,.,.
COc1ccc2c(C)cc(SCC(=O)Nc3nsc(-c4ccc(C)cc4)n3)nc2c1,-9%,6%,140%,5%,-28%,1
CCc1cccc(NC(=O)CSc2ncc3c(n2)-c2ccc(Cl)cc2N(Cc2ccccc2)S3(=O)=O)c1,18µM*,.,-25%,.,16µM*,.
CCOC(=O)c1cc(/C(C)=N/OC(=O)c2ccc(C(C)(C)C)cc2)on1,?,8%,0%,2%,16µM*,16
CCOC(=O)C1CCN(C(=O)c2ccc3c(c2)NC(=O)/C(=C\c2cccc(C)c2)S3)CC1,?,0%,-34%,-1%,18µM*,-19
COc1ccc(OC)c(NC(=O)N2CC3CCCN3c3ccccc32)c1 (configuration not stated),?,.,?,.,23µM*,.
CC(C)CSc1nnc(-c2ccccc2)c(-c2ccccc2)n1,-23%,.,-13%,.,?,.
C/C(=N\Nc1cc(N2CCOCC2)nc(C)n1)c1ccc(F)cc1,?,-16%,-10%,-18%,?,?
CC(C)Oc1ccc(S(=O)(=O)N2CCOCC2)cc1NC(=O)C1COc2ccccc2O1 (configuration not stated),21µM*,-14%,69%,-3%,18µM*,-8
COc1ccc(CNC(=O)c2ccc3[nH]c(C)c(C)c3c2)c(OC)c1,-9%,.,-28%,.,?,.
COc1ccc(N2CCN(C(=O)CCc3nnc4ccc(N5CCC(C)CC5)nn34)CC2)cc1,18µM*,-1%,-10%,-1%,18µM*,-12
COc1cc2c(cc1OC)C(COc1ccc(C(C)C)cc1)NCC2 (configuration not stated),?,-6%,-24%,-11%,16µM*,-20
O=C(Cn1ncc2c3ccccc3n(Cc3ccccc3F)c2c1=O)NC1CC1,-7%,?,-2%,24%,1%,-16
CCCCC(O)(CCCC)C(=O)N/N=C(\C)c1ccc(Cl)cc1,?,-17%,137%,-8%,?,-54*
CCCN(CCC)C(=O)Cn1c(=O)n(-c2cccc(C(F)(F)F)c2)c(=O)c2c(C)c(C)sc21,23µM*,.,-22%,.,21µM*,.
CCOC(=O)C1C(=O)C=C(/C=C/c2ccco2)CC1c1ccccc1 (configuration not stated),.,.,6.3µM*,.,.,.
